These compounds were tested against Cyclin-dependent kinase 2 (Homo sapiens) (UniProt P24941). Settings: at 0.1 µM.
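Also: mean inhibition of CDK2 in complex with cyclin E.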

Row | Compound | inhibition [%]
1 | CC1=C(C(=O)Nc2cc(Cl)c3[nH]ncc3c2)C(c2ccc(C(F)(F)F)cc2)CC(=O)N1 (centres undefined) | 2.4
2 | c1cc(-c2cnn3nc(N4CCOCC4)ccc23)nc(NC2CC2)n1 | 9.31
3 | CC(C)COC(=O)c1ccc2c(c1)/C(=C/Nc1ccc(S(N)(=O)=O)cc1)C(=O)N2 | 66.2
4 | Fc1ccc(-c2cc(-c3c[nH]nc3-c3ccccn3)ccn2)cc1 | 2.72
5 | COC(=O)c1sc(-n2cnc3cc(OC)c(OC)cc32)cc1OCc1ccccc1C(F)(F)F | 4.73
6 | Nc1ncc(-c2cccc(S(N)(=O)=O)c2)c2scc(-c3ccc(F)c(Cl)c3)c12 | 2.68
7 | Fc1ccc(-c2nn3ncccc3c2-c2ccnc(Nc3ccc4c(c3)OCCO4)n2)cc1 | 2.71
8 | COc1cc(Nc2nccc(Nc3ccc4c(C)n[nH]c4c3)n2)cc(OC)c1OC | 2.32
9 | O=C(O[C@H]1CN[C@H](C#Cc2cc3ncnc(Nc4ccc(Cc5ccccc5)cc4)c3s2)C1)N1CCOCC1 | 1.15
10 | Nc1nc(-c2ccc(F)cc2)c(-c2ccc3ncccc3n2)s1 | 6.09
11 | COc1ccc(-c2nn3ncccc3c2-c2ccnc(Nc3ccc4c(c3)OCCO4)n2)cc1 | -0.84
12 | CNC(=O)c1cncc(/C=C/c2ccccc2Cl)c1 | -0.47
13 | CCn1c(-c2nonc2N)nc2ccccc21 | 1.38
14 | N#Cc1c(NC(=O)CN2CCOCC2)sc2c1CCCC2 | 6.96
15 | NS(=O)(=O)c1ccc(N/N=C2\C(=O)Nc3ccc4ncccc4c32)cc1 | 83.1
16 | Nc1nc(-c2cccc(Cl)c2)c(-c2ccc3ncccc3n2)s1 | 3.69
17 | c1ccc(-c2nc3n(c2-c2ccc4c(c2)OCO4)CCC3)nc1 | 2.41

Row | Compound | inhibition [%]
18 | Cc1ccc(O)cc1Nc1ccnc2cc(-c3ccccn3)ccc12 | 3.98
19 | NS(=O)(=O)c1ccc(Nc2ncc(-c3ccccc3)o2)cc1 | 56.2
20 | COc1cccc(-n2ncc3c(N/N=C/c4ccc(F)cc4)ncnc32)c1 | 5.86
21 | CCc1nn2ncccc2c1-c1ccnc(NC2CC2)n1 | 2.25
22 | COc1ccc(CNC(=O)c2ccc(-c3cc(-c4nnc(C)o4)ccc3C)cc2)cc1 | 1.68
23 | CCCN(CCS(C)(=O)=O)Cc1ccc(-c2ccc3ncnc(Nc4ccc(OCc5cccc(F)c5)c(Cl)c4)c3c2)o1 | 1.97
24 | Cc1ccc2c(-c3ccnc(Nc4ccccc4)n3)c(-c3ccc(F)cc3)nn2n1 | 2.35
25 | COc1cc(/C=N/Nc2ncnc3[nH]ncc23)ccc1O | 4.7
26 | FC(F)(F)c1cccc(-c2nn3ncccc3c2-c2ccnc(Nc3ccc4c(c3)OCCO4)n2)c1 | 4.14
27 | O=S(=O)(CCNCc1ccc(-c2ccc3ncnc(Nc4ccc(OCc5cccc(F)c5)c(Cl)c4)c3c2)o1)c1ccccc1 | 3.6
28 | CCn1c(-c2nonc2N)nc2c(C#CC(C)(C)O)ncc(OC3CCNCC3)c21 | 1.95
29 | COc1ccc2c(-c3ccnc(Nc4cccc(OC(F)(F)F)c4)n3)cnn2n1 | 14.8
30 | CC(C)(CO)CNC(=O)c1ccc2c(c1)/C(=N/Nc1ccc(S(N)(=O)=O)cc1)C(=O)N2 | 68.4
31 | NC(=O)c1sc(-n2cnc3ccc(C(F)(F)F)cc32)cc1OCc1ccccc1Br | 1.94
32 | COC(=O)Nc1nc2ccc(Oc3ccc(NC(=O)Nc4cccc(Cl)c4)cc3)cc2[nH]1 | 1.4
33 | CS(=O)(=O)CCNCc1ccc(-c2ccc3ncnc(Nc4ccc(OCc5ccccc5)c(C(F)(F)F)c4)c3c2)o1 | 2.59
34 | COc1ccc2[nH]c3c4[nH]c5ccc(OC)cc5c4c4c(c3c2c1)C(=O)NC4=O | 3.64

— ChEMBL document CHEMBL1961873, “Compounds: GSK PKIS; Assays: Nanosyn kinase panel” (2012)
